High-throughput results as filed in PubChem BioAssay.
This is a sample that favours compounds with a hit; in the whole collection about 6% have one here.
DRD3 agonist: activates the human D3 dopamine receptor; P35462; D3R DiscoveRx beta-arrestin cells, luminescence, 90 min; max activation, %; 410,000 compounds, 0.58% hits; AID 652048; in the data active = max activation above about 30%
Target sequence (P35462 whole entry, looked up): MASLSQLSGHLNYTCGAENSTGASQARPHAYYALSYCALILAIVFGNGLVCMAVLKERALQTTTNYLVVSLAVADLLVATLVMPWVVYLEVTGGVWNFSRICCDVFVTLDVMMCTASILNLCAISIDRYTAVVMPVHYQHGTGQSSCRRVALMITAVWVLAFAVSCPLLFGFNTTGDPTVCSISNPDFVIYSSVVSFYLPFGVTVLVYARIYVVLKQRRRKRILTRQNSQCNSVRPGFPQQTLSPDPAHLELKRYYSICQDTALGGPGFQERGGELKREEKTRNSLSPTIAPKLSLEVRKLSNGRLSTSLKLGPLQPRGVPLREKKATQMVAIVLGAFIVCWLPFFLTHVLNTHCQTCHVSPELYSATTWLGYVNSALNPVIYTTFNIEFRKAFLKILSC
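Cells at 1500/well, incubated overnight, then treated with pinned compounds (dopamine as control) for 90 min at 37 degrees C. DiscoveRx reagent added for 30 - 60 minutes at room temperature; luminescence read.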
D3 antag: antagonists of human D3 dopamine receptor; D3R cells, DiscoveRx beta-arrestin luminescence, antagonist mode; stronger effect = lower value; max response, negative = inhibition, %; 360,000 compounds, 2.5% hits; AID 652054; in the data active = max response below about -50%; inconclusive = no clear call, values can overlap the other calls
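Cells expressing the human receptor were seeded at 1500 cells/well, incubated overnight at 37 degrees C in 5% CO2, then exposed to library compounds with dopamine controls for 90 minutes at 37 degrees C before luminescent detection.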
D1 ag: human D1 receptor agonism; P21728; HEK293 T-REx D1 cells, calcium flux, agonist mode; activation, % at 2 µM; 360,000 compounds, 1% hits; AID 504660; in the data active = activation above about 30%
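Tetracycline-induced HEK293 TREx D1 cells, force-coupled to calcium signalling, were dye-loaded with a no-wash calcium kit. Compound was pin-added after a 10 s baseline. Fluorescence was read kinetically at 1 cycle/s for 180 s, with calcium rises flagged as agonism.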
D1 potentiator: enhances dopamine response at the human D1 receptor. 360,000 compounds, 0.036% hits. HEK293 TREx D1 cells, calcium flux, dopamine EC20 potentiation. AID 504651. potentiation, % at 10 µM; in the data active = potentiation above about 30%
D1 antagonist: human D1 dopamine receptor antagonism; HEK293 TREx D1 cells, calcium flux, dopamine EC80; stronger effect = lower value; activity change, negative = inhibition, % at 10 µM; P21728; 360,000 compounds, 3.2% hits; in the data active = activity change below about -30%
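Antagonism measured as reduced calcium response to an EC80 dopamine addition following 180 s compound pre-read; cells were inducible HEK293 Trex D1 plated overnight at 30 C, read kinetically at 1 cycle/sec.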
Large screens that a line does not name were inactive.

COc1ccc2nc(N3C(=O)CNC3=S)sc2c1	D1 antagonist -40
O=c1cc(-c2cccs2)oc2ccc(Cl)cc12	D3 antag inconclusive
COc1cccc(-c2nc(SCC(=O)NCC3CCCO3)c(-c3ccc(C)cc3)[nH]2)c1 (configuration not stated)	none (no result: D3 antag)
CCOC(=O)/C(C#N)=C/c1cc(C)n(-c2ccc(C)cc2)c1C	D3 antag inconclusive, D1 antagonist -75
N#Cc1nc(Nc2cc(Cl)cc(Cl)c2)nc(NC2CCCC2)n1	none (no result: DRD3 agonist, D3 antag)
CCOc1ccc(NC(=O)CC2C(=O)N(c3ccccc3)C(=O)N2Cc2ccc3c(c2)OCO3)cc1 (configuration not stated)	D1 antagonist -50.9 (no result: D3 antag)
NNC(=O)c1sccc1OCc1ccc(Cl)cc1Cl	D1 antagonist -32
CCS(=O)(=O)c1nc(S(=O)(=O)c2ccc(Cl)cc2)c(N2CCN(CCO)CC2)s1	none
COc1ccc(Cl)cc1NC(=O)CCCn1c(C)c2cnn(-c3ccccc3)c(=O)c2c1C	DRD3 agonist 42, D1 antagonist -79 (no result: D3 antag)
CCOc1ccc(NC(C)c2cc(Cl)ccc2O)cc1 (configuration not stated)	D3 antag -52.3
Cc1ccc(NC(=O)CSc2nnc(-c3nnn(-c4ccc(F)cc4)c3C)o2)cc1Br	none (no result: D3 antag)
COc1ccc(N2CC(C(=O)Nc3c4c(nn3-c3ccccc3)CS(=O)(=O)C4)CC2=O)cc1 (configuration not stated)	D1 antagonist -51.7
O=C(Cc1cccs1)N[C@@H]1C(=O)N2C(C(=O)[O-])=C(C[n+]3ccccc3)CS[C@H]12	none (no result: D3 antag, D1 ag, D1 potentiator, D1 antagonist)
CCOC(=O)/C(=C/C=C1\Sc2ccccc2N1CC)C(C)=O	D1 ag 219
O=C(NNc1ccccc1)OCc1ccccc1	none (no result: D1 ag, D1 potentiator, D1 antagonist)
CCc1ccc(CN(C)CC(=O)Nc2sccc2C#N)cc1	none
Cc1ccc(S(=O)(=O)N2C[C@H]3C(=O)C[C@@H](c4ccccc4)N(S(=O)(=O)c4ccc(C)cc4)[C@H]3C[C@H]2c2ccccc2Cl)cc1	none (no result: D1 ag, D1 potentiator, D1 antagonist)
NS(=O)(=O)c1ccc(CCNCc2ccccc2OCc2ccc(Cl)cc2)cc1	D1 ag 53, D1 antagonist -48
O=C(CCN1Cc2ccccc2C1)c1ccc2c(c1)OCCO2	D3 antag -52
CCN(c1ccc(C)cc1)S(=O)(=O)c1nnc(NC(=O)c2cccs2)s1	none (no result: D3 antag)
Cc1ccc(C(C)C)c(OCCSc2nc3ccccc3n2CC(O)CO)c1 (configuration not stated)	none (no result: D3 antag)
CC(=O)N1c2ccccc2CC1C(=O)N1CCN(c2ccccc2)CC1 (configuration not stated)	none (no result: D3 antag)
Cc1cc(Br)ccc1NC(=O)CNC(=O)c1ccc(-n2cncn2)c([N+](=O)[O-])c1	none
CC(=O)c1ccc(N2CCN(c3ncnc4c3c(-c3ccccc3)cn4-c3cccc(C)c3)CC2)cc1	none (no result: D3 antag)
CC1CCN(C(=O)CN2c3ccc(Br)cc3-c3ccccc3S2(=O)=O)CC1	none (no result: D3 antag)
COCc1[nH][nH]c(=O)c1C=Nc1ccc(OC(F)(F)F)cc1	D1 antagonist -33
CC(=O)c1ccc(N2CCN(C(=O)C3CCN(C(=O)Nc4ccccc4)CC3)CC2)cc1	none
CC(NC(=O)COC(=O)c1ccc(N(C)C)cc1)c1ccccc1 (configuration not stated)	D1 antagonist -70.0
CC1(C)NC(=O)N(CCCCOc2ccccc2[N+](=O)[O-])C1=O	none (no result: DRD3 agonist, D3 antag)
CCc1ccc(C(=O)C(C)OC(=O)c2nn(C)c(=O)c3ccccc23)cc1 (configuration not stated)	D1 ag 34.6
COc1ccccc1N1CCN(S(=O)(=O)c2ccc3c(c2)n(C)c(=O)n3C)CC1	D1 antagonist -47
CC(C)NC(=S)Nc1ccc2nc3n(c(=O)c2c1)CCCCC3	D1 antagonist -79
COc1cc2c(C#CCCO)c(-c3ccsc3)oc(=O)c2cc1OC	none (no result: D1 ag, D1 potentiator, D1 antagonist)
O=C(N/N=C/c1ccccn1)c1cc([N+](=O)[O-])cc([N+](=O)[O-])c1	D3 antag -78
COc1ccc(C(=O)/C=C/c2cn(CC(O)CN3CCCCCC3)c3ccccc23)cc1OC (configuration not stated)	none (no result: D3 antag)
COc1ccc(-c2nn(C)c3sc(C(=O)Nc4cc(OC)c(OC)c(OC)c4)cc23)cc1OC	none (no result: D3 antag)
CCc1ccc(-n2c(=O)c3cccnc3n2CC(=O)NCc2ccc(C)cc2)cc1	none (no result: D3 antag)
CCCS(=O)(=O)c1nc(S(=O)(=O)c2ccc(C)cc2)c(NCCCOC(C)C)s1	D1 ag 36, D1 antagonist -41 (no result: D3 antag)
COc1ccc(C2C(C#N)=C(N)OC3=C2C(=O)CC(C)(C)C3)cc1OC (configuration not stated)	none
COc1ccc(NS(=O)(=O)c2ccc3[nH]c4c(c3c2)CCCCC4)cc1	none (no result: D3 antag)
COc1cc(C(=O)NC(=S)Nc2ccc(Cl)c(C(=O)O)c2)cc(OC)c1OC	D3 antag -89.5
CCOc1ccc2[nH]c(=O)c(CN(Cc3ccco3)C(=O)c3ccc(Br)cc3)cc2c1	none
O=C(c1ccc(F)cc1)C1CCN(C(=S)NCC2CCCO2)CC1 (configuration not stated)	D1 antagonist -35
Nc1nn(-c2ccccc2)c(N)c1N=Nc1cccc(F)c1	none
CSc1ccc(Cn2nnc(C(=O)NCc3ccccc3)c2N)cc1	D1 ag 49.1
Cn1c(=O)[nH]c(=O)c2c1nc(CN1CCN(c3cccc(Cl)c3)CC1)n2CCCc1ccccc1	D1 antagonist -31
Cc1ccc(S(=O)(=O)Nc2cc(C(=O)NCCN3CCCC3)ccc2N2CCCCC2)cc1	D3 antag -51
COc1ccc(CCNC(=O)c2c(C)cc(=O)oc2C)cc1OC	none
CCc1cc(=O)oc2cc(OC(C)=O)cc(OC(C)=O)c12	D3 antag -58
O=C(COC(=O)COc1ccc2ccccc2c1)NCC(F)(F)F	D1 antagonist -32
COc1ccc(/C=C2\CCCC3C2=NN(C(=O)c2ccco2)C3c2ccc(OC)c(OC)c2)cc1OC (configuration not stated)	none
CC1(C)CC(NCCN2CCN(C3=CC(=C(C#N)C#N)CC(C)(C)C3)CC2)=CC(=C(C#N)C#N)C1	none
